A selection: hits, their analogues and other compounds. The true share with any hit is near 6.7%.
Pf Dd2 growth: inhibitors of Plasmodium falciparum Dd2 growth. P. falciparum Dd2 growth, SYBR Green, 72 h; active compounds read low. actives 2.3% (n = 94,000). activity change, % at 10 µM; in the data active = activity change below about -80%; inconclusive = no clear call, values can overlap the other calls
C diff HTS: inhibitors of Clostridium difficile growth; AID 1259249; actives 0.25% (n = 86,000); Clostridium difficile clinical isolate growth, OD600, 24 h; active compounds read low; growth activity, negative = inhibition, % at 16 µg/mL (by protocol);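 active = mean growth activity at or below -80% and every replicate also at or below -80%; inconclusive = mean at or below -80% but some replicate above -80%; inactive = mean growth activity above -80%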;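 also: 0% = DMSO wells and -100% = levofloxacin 16 µg/mL wells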
T cruzi growth-1: blocks T. cruzi growth in NIH3T3 culture. T. cruzi beta-gal in NIH3T3, GalScreen luminescence, 90 h. inhibition, % at 8.34 µM. actives 5.9% (n = 77,000);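 active = mean inhibition above about 93%, with at least 55% of replicates each passing it, limit read from the data, passing the limit was not always enough; inconclusive = only one of those two conditions holds; inactive = neither condition holds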
T cruzi growth-2: blocks T. cruzi growth in NIH3T3 host cells; T. cruzi beta-gal in NIH3T3, GalScreen luminescence, 90 h; AID 651739; actives 72% (n = 5,600); inhibition, % at 8.35 µM; shares compounds with T cruzi growth-1;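 active = mean replicate inhibition above about 95% and at least 55% of replicates individually reaching it, limit read from the data; inconclusive = only one of the two criteria is met; inactive = neither criterion is met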
T cruzi growth-3: blocks T. cruzi growth in NIH3T3 host cells. shares compounds with T cruzi growth-1. T. cruzi beta-gal in NIH3T3, GalScreen luminescence, 90 h. inhibition, % at 2.09 µM. actives 21% (n = 5,600). AID 651740;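 active = mean inhibition above about 95%, with at least 55% of replicates also reaching it, limit read from the data; inconclusive = meets just one of the two conditions; inactive = meets neither condition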;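 also: plate controls were neutral control median for no effect and positive control median for full effect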
NIH3T3 tox: NIH/3T3 (mouse) viability loss; shares compounds with T cruzi growth-1; NIH/3T3 viability, CellTiter-Glo ATP luminescence, 90 h; cytotoxicity (signal decrease), % at 8.35 µM; actives 14% (n = 5,600); AID 651742;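 active = mean signal decrease across replicates above about 35% based on untreated-well scatter, with enough replicates individually passing, limit read from the data; inconclusive = no rule stated though some were filed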;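 also: 0% = median of neutral control wells and 100% = median of positive control wells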
NIH3T3 tox 2: kills mouse NIH/3T3 fibroblasts | shares compounds with T cruzi growth-1 | actives 56% (n = 5,600) | AID 651744 | inhibition, % at 24.9 µM | NIH/3T3 viability, CellTiter-Glo ATP luminescence, 90 h;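 active = mean loss of cell viability signal at or above a set limit, and enough replicates individually reaching it; inconclusive = meets only the mean limit or only the replicate share; inactive = meets neither condition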;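 also: 0% = median of neutral control wells and 100% = median of positive control wells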
* marks the source's active call; other numbers are inactive results.

For CC(C)NC(=O)N[C@H]1CC[C@@H](CCn2cc(-c3ccccc3)nn2)O[C@@H]1CO the results were Pf Dd2 growth 7, C diff HTS -1 and T cruzi growth-1 38.
For CCCNC(=O)C[C@@H]1CC[C@@H]2[C@H](COC[C@H](O)CN2C(=O)C2CCOCC2)O1 the results were Pf Dd2 growth 5 and T cruzi growth-1 21.
Screening COc1ccc(NC(=O)N(C)C[C@@H]2Oc3ccc(NC(=O)Cn4cnnn4)cc3C(=O)N([C@H](C)CO)C[C@H]2C)cc1 returned Pf Dd2 growth 34 and T cruzi growth-1 -43.
For C[C@@H]1CN([C@H](C)CO)C(=O)c2cc(-c3cccnc3)cnc2O[C@@H]1CN(C)C(=O)C1CCCCC1 the results were Pf Dd2 growth 23, C diff HTS -1 and T cruzi growth-1 -21.
`C[C@@H]1CCCCO[C@@H](CN(C)Cc2ccncc2)[C@@H](C)CN([C@@H](C)CO)C(=O)c2cc(NC(=O)Nc3ccccc3)ccc2O1` gave Pf Dd2 growth -16, C diff HTS 6 and T cruzi growth-1 19.
C[C@@H]1CCCCO[C@H](CN(C)Cc2ccncc2)[C@@H](C)CN([C@@H](C)CO)C(=O)c2cc(NC(=O)NC3CCCCC3)ccc2O1 was read as Pf Dd2 growth -31, C diff HTS -2 and T cruzi growth-1 49.
For C[C@@H]1CCCCO[C@@H](CN(C)C(=O)c2ccccc2)[C@@H](C)CN([C@@H](C)CO)C(=O)c2cc(NS(=O)(=O)c3ccc(F)cc3)ccc2O1 the results were Pf Dd2 growth -53, C diff HTS 14 and T cruzi growth-1 60.
Screening O=C(C[C@@H]1C[C@@H]2c3cc(NC(=O)Nc4ccccc4F)ccc3O[C@@H]2[C@H](CO)O1)NCC(F)(F)F returned Pf Dd2 growth -17, C diff HTS 2 and T cruzi growth-1 -11.
`C[C@@H]1CN([C@@H](C)CO)C(=O)c2ccccc2-c2ccccc2CO[C@@H]1CN(C)S(=O)(=O)c1cccs1` gave Pf Dd2 growth 3, C diff HTS 3, T cruzi growth-1 115*, T cruzi growth-2 92, T cruzi growth-3 7, NIH3T3 tox 2 and NIH3T3 tox 2 inconclusive.
For Cc1ccccc1S(=O)(=O)N(C)C[C@H]1OCc2ccccc2-c2ccccc2C(=O)N([C@H](C)CO)C[C@@H]1C the results were Pf Dd2 growth -19, C diff HTS 12, T cruzi growth-1 inconclusive, T cruzi growth-2 95*, T cruzi growth-3 31, NIH3T3 tox -6 and NIH3T3 tox 2 2.
`C[C@H](CO)N1C[C@H](C)[C@@H](CN(C)S(C)(=O)=O)OCc2ccccc2-c2ccccc2C1=O` gave Pf Dd2 growth -2, C diff HTS -5 and T cruzi growth-1 40.
C[C@@H]1CN([C@@H](C)CO)C(=O)c2ccccc2-c2ccccc2CO[C@H]1CN(C)S(=O)(=O)c1ccccc1F was read as Pf Dd2 growth 1, C diff HTS -1 and T cruzi growth-1 24.
C[C@H](CO)N1C[C@H](C)[C@H](CN(C)C(=O)C2CCCCC2)Oc2cc(-c3ccccc3)ccc2S1(=O)=O was read as Pf Dd2 growth -44, C diff HTS 1 and T cruzi growth-1 74.
For C[C@H](CO)N1C[C@H](C)[C@H](CN(C)C(=O)Nc2ccccc2)OCCCC[C@H](C)Oc2ccc(NC(=O)c3ccncc3)cc2C1=O the results were Pf Dd2 growth -22, C diff HTS 1 and T cruzi growth-1 20.
C[C@H]1CN([C@@H](C)CO)S(=O)(=O)c2ccc(C#Cc3ccncc3)cc2O[C@H]1CN(C)S(=O)(=O)c1ccc(F)cc1 was read as Pf Dd2 growth -89*, C diff HTS 10, T cruzi growth-1 118*, T cruzi growth-2 102*, T cruzi growth-3 67, NIH3T3 tox inconclusive and NIH3T3 tox 2 11.
Screening C[C@H](CO)N1C[C@H](C)[C@H](CN(C)S(=O)(=O)c2ccc(F)cc2)Oc2cc(C#Cc3ccncc3)ccc2S1(=O)=O returned Pf Dd2 growth -84*, C diff HTS 9, T cruzi growth-1 114*, T cruzi growth-2 92, T cruzi growth-3 45, NIH3T3 tox inconclusive and NIH3T3 tox 2 65*.
For C[C@H]1CN([C@@H](C)CO)S(=O)(=O)c2ccc(C#Cc3ccncc3)cc2O[C@@H]1CN(C)C the results were Pf Dd2 growth -63, C diff HTS 5 and T cruzi growth-1 -6.
For C[C@H]1CN([C@@H](C)CO)S(=O)(=O)c2ccc(C#Cc3ccncc3)cc2O[C@H]1CN(C)C the results were Pf Dd2 growth -30, C diff HTS 7 and T cruzi growth-1 10.

Bioassay records: PubChem BioAssay, Broad Institute
